Measured values from PubChem BioAssay AID1159580 (chemical genetic matrix, 2015).
“And” between values parts separate entries of the source, which are not always exact repeats. Equal values may be shown once. About 2,000 (36%) of roughly 5,500 compounds were called active. Not shown: some 18% with an inconclusive outcome. No stated cut-off is given here; in the data, active means normalized growth mostly below about 0.91 (no sharp cut-off); inconclusive means no clear call, values can overlap the other calls; inactive means mostly above about 0.92. Some of the results follow.

Assay: chemical genetic growth profiling, strain panel (AID 1159580);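 further: tested at 20 µM; growth read once vehicle control cultures reached saturation at 30 °C; 1 = growth at the plate median or of vehicle wells; lower values mean less growth of the strain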
Details: S. cerevisiae deletion strains, growth OD

Measured: normalized growth

COc1ccc([C@@H]2CC(=O)c3c(O)cc(O)cc3O2)cc1O
inactive: locus YAL013W, strain DEP1, hits give low values 1.03 | locus YAL021C, strain ccr4, hits give low values 0.976 | locus YAL026C, strain drs2, hits give low values 0.978 | locus YAL030W, strain snc1, hits give low values 0.982 | locus YBL061C, strain skt5, hits give low values 0.977 | locus YBR009C, strain hhf1, hits give low values 0.983 | locus YBR021W, strain FUR4, hits give low values 1 | locus YBR023C, strain chs3, hits give low values 0.976 | locus YBR171W, strain sec66, hits give low values 0.999 | locus YBR229C, strain ROT2, hits give low values 1 | locus YBR231C, strain swc5, hits give low values 0.989 | locus YBR279W, strain paf1, hits give low values 0.982 | locus YCL011C, strain gbp2, hits give low values 0.975 | locus YCL016C, strain dcc1, hits give low values 0.961 | locus YCL029C, strain bik1, hits give low values 1.02 | locus YCL061C, strain MRC1, hits give low values 0.978 | locus YCL069W, strain vba3, hits give low values 0.99 | locus YCR088W, strain abp1, hits give low values 0.977 | locus YDL005C, strain med2, hits give low values 0.978 | locus YDL035C, strain GPR1, hits give low values 0.971 | locus YDL040C, strain nat1, hits give low values 0.986 | locus YDL074C, strain BRE1, hits give low values 1 | locus YDL101C, strain DUN1, hits give low values 1.01 | locus YDL185W, strain tfp1, hits give low values 1.01 | locus YDL192W, strain arf1, hits give low values 1 | locus YDR001C, strain nth1, hits give low values 0.973 | locus YDR069C, strain doa4, hits give low values 0.983 | locus YDR101C, strain arx1, hits give low values 1.02 | locus YDR137W, strain rgp1, hits give low values 0.973 | locus YDR159W, strain sac3, hits give low values 0.995 | locus YDR162C, strain NBP2, hits give low values 0.999 | locus YDR195W, strain ref2 0.994 | locus YDR297W, strain sur2, hits give low values 0.976 | locus YDR318W, strain mcm21, hits give low values 0.993 | locus YDR334W, strain swr1, hits give low values 0.985 | locus YDR335W, strain msn5, hits give low values 0.975 | locus YDR388W, hits give low values 1 | locus YDR392W, strain spt3, hits give low values 0.862 | locus YDR502C, strain sam2, hits give low values 0.995 | locus YEL003W, strain gim4, hits give low values 0.976 | locus YEL037C, strain rad23, hits give low values 0.973 | locus YEL061C, strain CIN8 (second series), hits give low values 0.977 | locus YEL061C, strain CIN8, hits give low values 1 | locus YER015W, strain faa2, hits give low values 0.983 | locus YER016W, strain bim1, hits give low values 0.976 | locus YER110C, hits give low values 1.01 | locus YER111C, strain swi4, hits give low values 0.963 | locus YER155C, strain BEM2 (second series), hits give low values 0.926 | locus YER155C, strain BEM2, hits give low values 0.998 | locus YER167W, strain BCK2, hits give low values 1 | locus YFR010W, strain ubp6, hits give low values 0.972 | locus YGL078C, strain dbp3, hits give low values 1 | locus YGL086W, strain mad1, hits give low values 1.03 | locus YGL167C, strain pmr1, hits give low values 0.977 | locus YGL173C, strain kem1, hits give low values 0.978 | locus YGL227W, strain vid30, hits give low values 0.988 | locus YGL240W, strain doc1, hits give low values 0.989 | locus YGL248W, strain PDE1, hits give low values 1.01 | locus YGL253W, strain hxk2, hits give low values 0.961 | locus YGR078C, strain PAC10, hits give low values 1.02 | locus YGR135W, strain pre9, hits give low values 0.979 | locus YGR229C, strain SMI1, hits give low values 0.983 | locus YGR252W, strain gcn5, hits give low values 0.893 | locus YHR013C, strain ard1, hits give low values 0.955 | locus YHR027C, strain rpn1, hits give low values 0.994 | locus YHR030C, strain SLT2, hits give low values 1.01 and 1 | locus YHR079C, strain IRE1 (second series), hits give low values 1.01 | locus YHR079C, strain IRE1, hits give low values 1.01 | locus YHR094C, strain hxt1, hits give low values 1.01 | locus YHR129C, strain ARP1, hits give low values 1 | locus YHR142W, strain chs7, hits give low values 0.918 | locus YHR200W, strain rpn10, hits give low values 0.993 | locus YIL066C, strain RNR3, hits give low values 0.979 | locus YIL073C, strain SPO22, hits give low values 1.05 | locus YIL125W, strain kgd1, hits give low values 1.01 | locus YIR030C, strain dcg1, hits give low values 1.01 | locus YJL092W, strain hpr5, hits give low values 0.976 | locus YJL095W, strain BCK1 (second series), hits give low values 0.978 | locus YJL095W, strain BCK1, hits give low values 1.04 and 1 | locus YJL115W, strain asf1, hits give low values 0.984 | locus YJL129C, strain trk1, hits give low values 0.939 | locus YJL134W, strain LCB3, hits give low values 1 | locus YJL154C, strain vps35, hits give low values 0.98 | locus YJL164C, strain tpk1, hits give low values 0.972 | locus YJL166W, strain qcr8, hits give low values 0.969 | locus YJL168C, strain set2, hits give low values 1 | locus YJL187C, strain SWE1 (second series), hits give low values 1.02 | locus YJL187C, strain SWE1, hits give low values 0.981
